From the supplement of paper PMC9492666 come the findings set out here.

For one experiment, the system named is HCC1937. The experiment in a line: relative cell viability, compound + erastin, vs DMSO (fraction of DMSO control); higher = less growth inhibition. The following applies: 72 h.
The test system of a further experiment is MDA-MB-231. The description is as above. The following applies: 72 h.

Where a name gives a salt, the structure may show the parent alone.
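Also: viability read by CCK-8 kit in 96-well plates, part of a combination screen pairing lipid-metabolism-targeting compounds with erastin.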

Take `NNC(=O)c1nn(Cc2ccc(Cl)cc2Cl)c2ccccc12` [Adjudin] + CCOc1ccccc1-n1c(C(C)N2CCN(C(=O)COc3ccc(Cl)cc3)CC2)nc2ccccc2c1=O [erastin]: the relative cell viability in the experiment with HCC1937 was determined as 0.557; with MDA-MB-231, 0.711.
On the same counts, the results for `CS(=O)(=O)c1ccc(-c2nnc(/C=C/c3nnc(-c4ccc(C#N)cc4)o3)n2-c2ccccc2Cl)nc1` + CCOc1ccccc1-n1c(C(C)N2CCN(C(=O)COc3ccc(Cl)cc3)CC2)nc2ccccc2c1=O [erastin] are 0.735 and 0.668.
The matching figures for `CN(CCOc1ccc(CC2SC(=O)NC2=O)cc1)c1ccccn1` (stereo unspecified) [Rosiglitazone HCl] + CCOc1ccccc1-n1c(C(C)N2CCN(C(=O)COc3ccc(Cl)cc3)CC2)nc2ccccc2c1=O [erastin]: 0.619 and 0.774.
On the same counts, the results for `CC(O)(CC(=O)O)CC(=O)O` [Meglutol] + CCOc1ccccc1-n1c(C(C)N2CCN(C(=O)COc3ccc(Cl)cc3)CC2)nc2ccccc2c1=O [erastin] are 0.708 and 0.67.
`O=C(NCCS(=O)(=O)c1ccc(C(F)(F)F)cn1)c1ccc(Cl)cc1` + CCOc1ccccc1-n1c(C(C)N2CCN(C(=O)COc3ccc(Cl)cc3)CC2)nc2ccccc2c1=O [erastin]: the values for the relative cell viability in the experiment with HCC1937 and with MDA-MB-231 were 0.511 and 0.503, respectively.
On the same counts, the results for `O=C(O)c1ccnc(N2CC(O)(c3ccc(OCc4c(-c5c(Cl)cccc5Cl)noc4C4CC4)cc3Cl)C2)c1` [Cilofexor] + CCOc1ccccc1-n1c(C(C)N2CCN(C(=O)COc3ccc(Cl)cc3)CC2)nc2ccccc2c1=O [erastin] are 0.577 and 0.692.
Consider `COc1ccc(-c2c[nH]c3nccc(-c4ccsc4)c23)c(OC)c1` + CCOc1ccccc1-n1c(C(C)N2CCN(C(=O)COc3ccc(Cl)cc3)CC2)nc2ccccc2c1=O [erastin], for which the relative cell viability with HCC1937 stood at 0.675; in the experiment with MDA-MB-231, 0.834.
On the same counts, the results for `CCCc1cc(-c2nc(-c3ccc(C)cc3)cs2)ccn1` [Fatostatin] + CCOc1ccccc1-n1c(C(C)N2CCN(C(=O)COc3ccc(Cl)cc3)CC2)nc2ccccc2c1=O [erastin] are 0.534 and 0.595.
The matching figures for `O=C(Nc1ccccc1)c1cc([N+](=O)[O-])ccc1Cl` + CCOc1ccccc1-n1c(C(C)N2CCN(C(=O)COc3ccc(Cl)cc3)CC2)nc2ccccc2c1=O [erastin]: 0.71 and 0.706.
On the same counts, the results for `CCCCCC=CC(=O)CCc1ccc(O)c(OC)c1` [6-Shogaol] + CCOc1ccccc1-n1c(C(C)N2CCN(C(=O)COc3ccc(Cl)cc3)CC2)nc2ccccc2c1=O [erastin] are 0.639 and 0.559.
As for `CC(C)Cc1ccc([C@H](C)C(=O)O)cc1` [Dexibuprofen] + CCOc1ccccc1-n1c(C(C)N2CCN(C(=O)COc3ccc(Cl)cc3)CC2)nc2ccccc2c1=O [erastin], the relative cell viability is 0.901 with HCC1937 and 0.642 with MDA-MB-231.
The matching figures for `CC(C)(CCCCCC(O)CCCCCC(C)(C)C(=O)O)C(=O)O` + CCOc1ccccc1-n1c(C(C)N2CCN(C(=O)COc3ccc(Cl)cc3)CC2)nc2ccccc2c1=O [erastin]: 0.421 and 0.405.
On the same counts, the results for `c1ccc([C@H]2CN3CCSC3=N2)cc1` [Levamisole hydrochloride] + CCOc1ccccc1-n1c(C(C)N2CCN(C(=O)COc3ccc(Cl)cc3)CC2)nc2ccccc2c1=O [erastin] are 0.768 and 0.779.
On the same counts, the results for `CC(C)(O)[C@@H]1Cc2cc3ccc(=O)oc3cc2O1` [marmesin] + CCOc1ccccc1-n1c(C(C)N2CCN(C(=O)COc3ccc(Cl)cc3)CC2)nc2ccccc2c1=O [erastin] are 0.645 and 0.646.
On to `C=CCc1ccc(O)c(-c2cc(CC=C)ccc2O)c1` [Magnolol] + CCOc1ccccc1-n1c(C(C)N2CCN(C(=O)COc3ccc(Cl)cc3)CC2)nc2ccccc2c1=O [erastin], for which the relative cell viability was 0.99 in the experiment on HCC1937 and 1.02 in the experiment with MDA-MB-231.
On to `CCOc1cc(CC(=O)N[C@@H](CC(C)C)c2ccccc2N2CCCCC2)ccc1C(=O)O` [Repaglinide] + CCOc1ccccc1-n1c(C(C)N2CCN(C(=O)COc3ccc(Cl)cc3)CC2)nc2ccccc2c1=O [erastin], for which the figures for the relative cell viability in the experiment on HCC1937 and in the experiment on MDA-MB-231 were 0.711 and 0.566, respectively.
On the same counts, the results for `CCCCCCCCCCC[C@@H](C[C@@H]1OC(=O)[C@H]1CCCCCC)OC(=O)[C@H](CC(C)C)NC=O` [Orlistat] + CCOc1ccccc1-n1c(C(C)N2CCN(C(=O)COc3ccc(Cl)cc3)CC2)nc2ccccc2c1=O [erastin] are 0.725 and 0.52.
The matching figures for `CCCCCCCCCCC#CC#CCCCCCCCCC(=O)O` [10,12-Tricosadiynoic acid] + CCOc1ccccc1-n1c(C(C)N2CCN(C(=O)COc3ccc(Cl)cc3)CC2)nc2ccccc2c1=O [erastin]: 0.648 and 0.627.
